“And” between values parts separate entries of the source, which are not always exact repeats. Equal entries are not always repeated. The source made the active and inactive calls.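 How the source made its calls: active means viability loss from added drug above about 55%, and viability with drug at most 40%, in both replicates (limit read from the data, passing the limit was not always enough); inconclusive means both conditions met in only one replicate; inactive means neither replicate meets both conditions.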
Assay: reversal of MRP1-mediated doxorubicin resistance, pilot screen, H69AR cells, doxorubicin co-treatment (AID 601)
Settings: H69AR cells + 2 uM doxorubicin, CellTiter-Glo, 72 h; at 10 µM; stronger effect = higher value

**Q.** Which differential viability (reversal) does the source give for `CC(C)N(CCC(C(N)=O)(c1ccccc1)c1ccccn1)C(C)C` (configuration not stated) here?
**A.** Its differential viability (reversal) is -15.8% (inactive).

**Q.** Which differential viability (reversal) does the source give for `C[N+]1(C)CCc2cc3c(cc2[C@H]1[C@@H]1OC(=O)c2c1ccc1c2OCO1)OCO3` here?
**A.** The differential viability (reversal) was 7.33% (inactive).

**Q.** For `c1ccc2c(c1)OCC(C1=NCCN1)O2` (configuration not stated), which differential viability (reversal) is on record?
**A.** Its differential viability (reversal) is 9.15% (inactive).

**Q.** Which differential viability (reversal) does the source give for `COc1ccc(OC)c(C(O)C(C)N)c1` (configuration not stated) here?
**A.** Its differential viability (reversal) is -7.17% (inactive).

**Q.** Which differential viability (reversal) does the source give for `C[N+]1(C)[C@@H]2CC[C@H]1CC(OC(=O)C(CO)c1ccccc1)C2` (some centres not stated) here?
**A.** The differential viability (reversal) was 4.59% (inactive) and 7.77% (inactive).

**Q.** With `COc1ccc2[nH]cc(CCN(C)C)c2c1` as the compound, how does the differential viability (reversal) read?
**A.** The differential viability (reversal) was 8.63% (inactive).

**Q.** With `CCC(COC(=O)c1cc(OC)c(OC)c(OC)c1)(c1ccccc1)N(C)C` (configuration not stated) as the compound, how does the differential viability (reversal) read?
**A.** Its differential viability (reversal) is 11.9% (inactive).

**Q.** With `COc1ccc(C(=O)N2CCCC2=O)cc1` as the compound, how does the differential viability (reversal) read?
**A.** Its differential viability (reversal) is 13.5% (inactive).

**Q.** With `CC[C@@H]1C(=O)OC[C@@H]1Cc1cncn1C` as the compound, how does the differential viability (reversal) read?
**A.** The differential viability (reversal) was 12.4% (inactive) and -2.8% (inactive).

Same assay, conditions: H69AR cells + 2 uM doxorubicin, CellTiter-Glo, 72 h; measured here: viability with 2 uM doxorubicin; at 10 µM; stronger effect = lower value

**Q.** For `CC(C)N(CCC(C(N)=O)(c1ccccc1)c1ccccn1)C(C)C` (configuration not stated), which viability is on record?
**A.** The viability was 108%.

**Q.** Which viability does the source give for `C[N+]1(C)CCc2cc3c(cc2[C@H]1[C@@H]1OC(=O)c2c1ccc1c2OCO1)OCO3` here?
**A.** Its viability is 105%.

**Q.** With `c1ccc2c(c1)OCC(C1=NCCN1)O2` (configuration not stated) as the compound, how does the viability read?
**A.** The viability was 72.2%.

**Q.** For `COc1ccc(OC)c(C(O)C(C)N)c1` (configuration not stated), which viability is on record?
**A.** The viability was 105%.

**Q.** With `C[N+]1(C)[C@@H]2CC[C@H]1CC(OC(=O)C(CO)c1ccccc1)C2` (some centres not stated) as the compound, how does the viability read?
**A.** The viability was 95.6% and 104%.

**Q.** Which viability does the source give for `COc1ccc2[nH]cc(CCN(C)C)c2c1` here?
**A.** Its viability is 99.5%.

**Q.** With `CCC(COC(=O)c1cc(OC)c(OC)c(OC)c1)(c1ccccc1)N(C)C` (configuration not stated) as the compound, how does the viability read?
**A.** Its viability is 75.7%.

**Q.** Which viability does the source give for `COc1ccc(C(=O)N2CCCC2=O)cc1` here?
**A.** Its viability is 89.1%.

**Q.** Which viability does the source give for `CC[C@@H]1C(=O)OC[C@@H]1Cc1cncn1C` here?
**A.** Its viability is 89.8% and 98.8%.

Same assay, conditions: H69AR cells, CellTiter-Glo, 72 h; compound alone cytotoxicity; at 10 µM

**Q.** With `CC(C)N(CCC(C(N)=O)(c1ccccc1)c1ccccn1)C(C)C` (configuration not stated) as the compound, how does the viability read?
**A.** Its viability is 91.8%.

**Q.** For `C[N+]1(C)CCc2cc3c(cc2[C@H]1[C@@H]1OC(=O)c2c1ccc1c2OCO1)OCO3`, which viability is on record?
**A.** Its viability is 113%.

**Q.** Which viability does the source give for `c1ccc2c(c1)OCC(C1=NCCN1)O2` (configuration not stated) here?
**A.** Its viability is 81.4%.

**Q.** Which viability does the source give for `COc1ccc(OC)c(C(O)C(C)N)c1` (configuration not stated) here?
**A.** The viability was 98.1%.

**Q.** Which viability does the source give for `C[N+]1(C)[C@@H]2CC[C@H]1CC(OC(=O)C(CO)c1ccccc1)C2` (some centres not stated) here?
**A.** Its viability is 100% and 112%.

**Q.** For `COc1ccc2[nH]cc(CCN(C)C)c2c1`, which viability is on record?
**A.** The viability was 108%.

**Q.** Which viability does the source give for `CCC(COC(=O)c1cc(OC)c(OC)c(OC)c1)(c1ccccc1)N(C)C` (configuration not stated) here?
**A.** The viability was 87.6%.

**Q.** For `COc1ccc(C(=O)N2CCCC2=O)cc1`, which viability is on record?
**A.** The viability was 103%.

**Q.** With `CC[C@@H]1C(=O)OC[C@@H]1Cc1cncn1C` as the compound, how does the viability read?
**A.** The viability was 102% and 96%.
